From PubChem BioAssay AID687020 (Broad Institute, 2013)
The campaign covered roughly 1,400 compounds. About 100 (7.1%) were called active. These entries were drawn from the full list. Entries with a potency or affinity are not part of this list. Unmarked numbers belong to inactive results. No rule for the calls is given here.

Assay: Vero cell toxicity, dose response, cytotoxicity control, plate reader, cherry-pick samples (AID 687020);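 also: compounds incubated with cells for three days before luminescence read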
Details: Vero cells toxicity; series mostly up to 19.5 µM; activity change, negative = toxicity: at the top concentration

Structure (SMILES) | activity change, negative = toxicity
C[C@H](CCC(=O)O)[C@H]1CC[C@H]2[C@@H]3CC[C@@H]4C[C@H](O)CC[C@]4(C)[C@H]3C[C@H](O)[C@]12C | -10.8%
Cc1oc2c(C)c3oc(=O)c(CCC(=O)NCCN4CCOCC4)c(C)c3cc2c1C | 5.6%
CC(Oc1ccc(Cl)cc1Cl)C(=O)NCCCN1CCOCC1 (configuration not stated) | -2.88%
O=C(NC1CCCCC1)N[C@H]1C=C[C@@H](CC(=O)N2CCOCC2)O[C@@H]1CO | -5.32%
CN(CC(=O)Nc1ccccc1C(=O)NC1CC1)Cc1ccccc1F | -2.83%
CCCCCC(=O)NC1CCCCN(C)C1=O (configuration not stated) | 2.66%
CC(=O)NCCNc1nc(NCc2cccs2)nc2ccsc12 | -8.23%
COc1ccc(N2CCN(Cc3nc4c(c(=O)[nH]c(=O)n4C)n3Cc3cccc(Cl)c3)CC2)cc1 | -14.8%
NC(c1csc(NC(=O)Nc2cccc(Cl)c2)n1)C1CCCCC1 (configuration not stated) | -6.54%
Cc1ccc(Cn2cc(CN3CC(N(C)C)CS3(=O)=O)nn2)cc1 (configuration not stated) | -29.8%
CC(C)(C)OC(=O)NC(CC(=O)OCc1ccccc1)C(=O)O (configuration not stated) | 4.95%
O=S(=O)(c1ccc(=S)[nH]c1)N1CCN(Cc2ccccc2)CC1 | -9.4%
O=C(O)C(Cc1ccc(Cl)cc1)NS(=O)(=O)c1ccc(Cl)cc1 (configuration not stated) | -12.4%
O=C(O)C1C2C=CC(C2)C1C(=O)NCc1ccccc1 (configuration not stated) | -11.6%
O=C(Nc1cc(F)cc(F)c1)c1sc(Cl)nc1-c1ccccc1 | -19.5%
CCS(=O)(=O)N1CCC2(CC1)OCCN2S(=O)(=O)c1ccccc1 | -6.28%
NC(=O)C1CCN(C(=O)C2(NC(=O)Nc3cccc(F)c3)CCCCC2)CC1 | 9.22%
COc1ccc(CNC(=O)C[C@H]2C(=O)N(Cc3ccccc3)C[C@@H]2Cc2ccccc2)cc1 | -16.9%
CCCCN1C[C@H](Cc2ccccc2)[C@@H](CC(=O)NCc2ccc(OC)cc2)C1=O | -17.5%
CCCCn1nc(C(=O)Nc2ccc3c(c2)OCO3)c2ccccc2c1=O | -14.3%
CO[C@@H]1CN(C)C(=O)c2ccc(NS(=O)(=O)c3cccc(F)c3)cc2OC[C@@H](C)N(C(=O)Cc2cccnc2)C[C@H]1C | -6.46% [at 18 µM]
COc1ccc(-c2csc(C(C)(O)c3ccc(F)c(F)c3)n2)cc1OC (configuration not stated) | 4.66%
COc1cc(NC(=O)c2nccn2C)cc(C(=O)Nc2cccc(C(F)(F)F)c2)c1 | -11.7%
COc1ccc(NC(=O)CN2CCc3ccccc3C2)cc1S(=O)(=O)N1CCOCC1 | -4.47%

Structure (SMILES) | activity change, negative = toxicity
COc1ccc(CCC(=O)Nc2cc(S(=O)(=O)N3CCOCC3)ccc2OC(C)C)cc1 | -8.21%
CCCNC(=O)N1CC2(C1)CN(Cc1cccc(F)c1)[C@@H](CO)c1[nH]c3cc(OC)ccc3c12 | 1.05%
C[C@@H](NC(=O)[C@@H]1[C@@H](CO)[C@@H]2Cn3c(cccc3=O)[C@@H]2N1CC1CCCC1)c1ccccc1 | -15.9%
CC(Oc1ccc2ccc(=O)oc2c1)C(=O)NC(Cc1c[nH]c2ccc(O)cc12)C(=O)O (configuration not stated) | -5.7%
O=C(N[C@@H]1CC[C@H](CCNC(=O)C2CCCCC2)O[C@@H]1CO)c1ccccn1 | -2.22%
CCCc1cc(CNC(=O)C2CCC(=O)N(CCc3cccc(F)c3)C2)on1 (configuration not stated) | -26.1%
COc1ccc(CCN2CC(C(=O)NCCc3ncccc3C)CCC2=O)cc1 (configuration not stated) | 6.79%
Nc1ccc2oc(-c3ccccc3Cl)cc(=O)c2c1O | -5.16%
COc1ccc(Cl)cc1-c1cc(C(=O)N[C@H](C)c2ccccc2)[nH]n1 | -18.1%
Cc1ccc(OCCCCNC(C)c2ccccc2)c(C)c1 (configuration not stated) | -5.1%
Cc1cc(O)c(C(C)C)cc1NC(=O)c1ccccc1Cl | -17.8%
CC(C)c1ccccc1OCCCCN1CCCCC1 | -30.4%
Cc1noc(C)c1NC(=O)N(C)C[C@H]1OCCCC[C@H](C)Oc2ccc(NC(=O)NC(C)C)cc2C(=O)N([C@H](C)CO)C[C@@H]1C | -12.9%
CCOC(=O)c1cn(CC)c2cc3c(cc2c1=O)OCO3 | -2.25%
Cc1ccc(NC(=O)c2cc(-c3cc(Cl)ccc3C)n[nH]2)cc1NS(C)(=O)=O | 9.63%
O=C(NCc1ccccc1)[C@H]1CCCN1C(=O)[C@@H]1CCCN1C(=O)c1ccc(Cl)cc1Cl | -23.7%
O=C(NCc1ccccc1)c1ccccc1 | -0.227%
Cc1noc(C)c1NC(=O)Nc1cccc2c1O[C@@H](CN(C)S(=O)(=O)c1ccc(F)cc1)[C@@H](C)CN([C@@H](C)CO)C2=O | -3.08%
Fc1ccc(CNC2CCN(Cc3ccccc3)CC2)cc1 | 0.52%
C=CCOc1ccccc1CNn1c(C)n[nH]c1=S | -9.09%
CN(Cc1ccccc1)C(=O)c1nc[nH]c1C(=O)N1CCN(C(=O)OC(C)(C)C)CC1 | -6.81%
COC(=O)C[C@H]1CC[C@H]2[C@@H](COc3ccc(NC(=O)c4cnccn4)cc3C(=O)N2C)O1 | 1.66%
CS(=O)(=O)NCc1ccc(C(=O)NCCOc2ccccc2)cc1 | 2.03%
